Potency data for 16 compounds are collected here from PubChem BioAssay (NCATS).

The structures appear in SMILES notation. Inconclusive results are not listed. A call without a number means that no potency is given here. Active and inactive are the calls of the source. Calls follow the shape of the dose curve; as a rule, active = well fitted inhibition curve with a large enough effect; inconclusive = small, poorly fitted or top-dose-only effect; inactive = no such curve, though single readings can be large or run the other way.

The assay has as its system Zika virus NS2B-NS3 protease (linked construct). Put plainly: Primary screen NINDS Rhodamine qHTS for Zika virus inhibitors (AID 1347160). Also: nearly all actives have a fitted effect of over 55% in size. As to conditions: purified NS2B-NS3 protease, Rhodamine110 substrate fluorescence; series mostly up to 33.1 µM. A digest of the protocol:
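Aprotinin served as in-plate control. Conditions: 25 nM linked NS2B-NS3, pH 8.0 Tris buffer, titrated compounds, 15 min preincubation and 15 min reaction with 1.5 microM Rhod110 substrate at room temperature.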
`C[C@@H]1O[C@@H](O[C@H]2[C@H](O)[C@@H](O[C@@H]3O[C@H](CO)[C@H](O)[C@H](O)[C@H]3O)[C@H](O[C@H]3CC[C@@]4(C)C(CC[C@]5(C)C4CC=C4[C@@H]6CC(C)(C)CC[C@]6(C(=O)O[C@@H]6O[C@H](CO)[C@@H](O)[C@H](O)[C@H]6O)CC[C@]45C)C3(C)C)O[C@@H]2C(=O)O)[C@H](O)[C@H](O)[C@H]1O` (stereo partly specified): the Potency entry was “inactive”.
As for `C=C[C@H]1[C@H](O[C@@H]2O[C@H](CO)[C@@H](O)[C@H](O)[C@H]2O)OC=C(C(=O)OC)[C@H]1CCO`, the entry is “inactive”.
As for `Cc1ccccc1-c1cc(N2CCN(C)CC2)ncc1N(C)C(=O)C(C)(C)c1cc(C(F)(F)F)cc(C(F)(F)F)c1`, the entry is “inactive”; as for `COc1c2c(c(C)c3c1C(=O)OC3)OC1(C)CC(O)C34OC(OC)(CC(O)C3(C)C1C2)OC4(C)C` (stereo unspecified), “inactive”.
As for `CCCO[C@@H]1O[C@H](CO)[C@@H](O)[C@H](O)[C@H]1O[C@@H]1OC[C@@H](O)[C@H](O)[C@H]1O`, the entry is “inactive”; as for `COc1ccc(CC(=O)NCc2ccccc2-c2ccccc2C(=O)NCCc2cccnc2)cc1`, “inactive”.
On to `O=C(/C=C/c1ccccc1)O[C@@H]1[C@@H](CO)O[C@@](CO)(O[C@H]2O[C@H](CO)[C@@H](O)[C@H](O)[C@H]2O)[C@H]1O`, for which the Potency entry was “inactive”.
With `CC1(C)CC2C3=CCC4[C@@]5(C)CC[C@H](OC6OCC(O)C(OC7OC(CO)C(O)C(O)C7O)C6O)C(C)(C)C5CC[C@@]4(C)[C@]3(C)C[C@H](O)[C@@]2(CO)[C@H](OC(=O)c2ccccc2)C1` (stereo partly specified), the Potency result was “inactive”.
Under `CC(C)(O)C(O)C(=O)OCc1ccc(O[C@@H]2O[C@H](CO)[C@@H](O)[C@H](O)[C@H]2O)cc1` (stereo partly specified) stands “inactive”.
As for `C/C(=C\CCC(C)C1CC(O)C2(C)C3CCC4C(C)(C)C(OC5OCC(O)C(O)C5O)CCC45CC35CC(O)C12C)C(=O)O` (stereo unspecified), the entry is “inactive”; as for `C=C1C(OC(C)=O)[C@@]23CCC4[C@](C)(C(=O)O)CCC[C@@]4(C)[C@]2(O)CC[C@H]1C3` (stereo partly specified), “inactive”.
On to `CC1=CCC(O)C2(C)CCC3C(C)C(=O)OC3C12` (stereo unspecified), for which the Potency result is “inactive”.
As for `O=C(NC1Cc2ccccc2N(C[C@@H](O)CO)C1=O)c1cc2cc(Cl)sc2[nH]1` (stereo partly specified), the entry is “inactive”.
Under `O=C(CCc1ccccc1)c1c(O)c([C@@H]2O[C@H](CO)[C@@H](O)[C@H](O)[C@H]2O)c(O)c([C@@H]2O[C@H](CO)[C@@H](O)[C@H](O)[C@H]2O)c1O` stands “inactive”; under `C=C(C(=O)O)C1CC(O)C2(C)CCCC(C)(O)C2C1` (stereo unspecified), “inactive”.
As for `OC[C@H]1O[C@@H](Oc2cc(O)cc(-c3cc4ccc(O[C@@H]5O[C@H](CO)[C@@H](O)[C@H](O)[C@H]5O)cc4o3)c2)[C@H](O)[C@@H](O)[C@@H]1O`, the entry is “inactive”.
